In the library only some 3% were active in any assay of this set; here they are far more common.
Chronic BCR inh = qHTS Assay to Find Inhibitors of Chronic Active B-Cell Receptor Signaling. ABC-DLBCL IkBa-CBG/CBR reporter, luminescence ratio, 4 h. Potency, µM (titrated, usually from 46.1 µM), inactives show at the highest dose activity change, negative = inhibition, usual class: inhibitors. hit rate 0.05% among 340,000; active means well fitted inhibition curve with a large enough effect in the signal ratio, with a control signal flat, not every such curve was filed as active; inconclusive means small, poorly fitted or top-dose-only effect, or effect the other way, or a change in a side signal; the % refers to the signal ratio;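 further: potency means the concentration at half of the fitted maximal effect; plate controls were basal doxycycline-induced cells for no effect and cells given 10 µM MG132 for full effect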
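TMD8 human ABC-DLBCL cells with doxycycline-inducible IκBα–green luciferase fusion and unfused red luciferase, in 0.5% FBS medium; compounds up to 46 uM, 4 h at 37C. Green/red luminescence ratio, filter-overlap corrected, fitted to concentration-response curves.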
ClpP mod = qHTS Assay for Activators of ClpP; purified B. subtilis ClpP, FRET peptide cleavage, 20 min; Potency, µM (doses to about 57.5 µM), without a hit: at the highest dose activity change, negative = active; hit rate 1.9% among 340,000; AID 651965, 2013; active means well fitted falling curve with a large enough effect; inconclusive means small, poorly fitted or top-dose-only effect; inactive means no such curve, though single readings can be large or run the other way; further: potency means the concentration at half of the fitted maximal effect; the source files actives as falling curves though it sought activators and does not explain the sign; nearly all actives have a fitted effect of over 65% in size
Target sequence (P80244 whole entry, looked up): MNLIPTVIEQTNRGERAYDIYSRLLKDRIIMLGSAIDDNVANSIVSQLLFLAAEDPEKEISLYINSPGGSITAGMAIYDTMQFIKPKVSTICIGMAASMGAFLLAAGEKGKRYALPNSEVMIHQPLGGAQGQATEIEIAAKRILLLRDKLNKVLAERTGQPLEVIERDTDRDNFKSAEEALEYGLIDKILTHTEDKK
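Purified B. subtilis ClpP, 10 microg/mL final in Tris/HCl pH8 with KCl, BSA, glycerol and Tween-20, cleaved an Abz/nitrotyrosine-quenched decapeptide. Fluorescence (ex 320, em 430) was read at 0 and 20 min at room temperature. Delta was normalized to 5.8 microM ADEP and DMSO/no-enzyme controls.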
LDHA block = qHTS assay for inhibitors of human lactate dehydrogenase | L-lactate dehydrogenase A chain (Homo sapiens), P00338 | purified LDHA, NADH/diaphorase-resazurin fluorescence; active compounds read low | activity change, % (values are at about 110 or 230 µM) | hit rate 0.15% among 480,000 | AID 1347041, 2019; in the data active means activity change below about -30%; inconclusive means mostly about -25% to -30%;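 further: plate controls were DMSO wells for no effect and wells without enzyme for full effect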
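Enzyme activity of human lactate dehydrogenase 5 (2 nM; 0.06 mM NADH, 0.2 mM pyruvate, 5 min, RT) is measured via a resazurin/diaphorase fluorescence readout of residual NADH.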
ALOX12 inh = Primary qHTS assay for inhibitors of human arachidonate 12S-lipoxygenase (ALOX12): Round 2; Polyunsaturated fatty acid lipoxygenase ALOX12 (Homo sapiens), P18054; purified 12hLO, xylenol orange hydroperoxide absorbance; Potency, µM (doses to about 108 µM), for the others: top-dose activity change, negative = inhibition, usual class: inhibitors; hit rate 1.1% among 580,000; further: potency means the concentration at half of the fitted maximal effect; on the % scale 0 is the no-effect control and ±100 the full control effect
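Purified human 12hLO at 150 nM in 25 mM Hepes, 0.01% Triton X-100, pH 7.0, preincubated 15 min at room temperature with compound. Reaction started with 40 uM arachidonic acid, 30 min at room temperature. Hydroperoxide measured by Fe-xylenol orange, 573/405 nm absorbance ratio.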
hERG WT inh = qHTS for Inhibitors of KCHN2 3.1: Wildtype qHTS | Voltage-gated inwardly rectifying potassium channel KCNH2 (Homo sapiens), Q12809 | U2OS, BacMam KCNH2, thallium flux FluxOr; active compounds read low | activity change, % at 1.84 µM | hit rate 0.37% among 340,000 | AID 720551, 2013;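 active means maximum activity change below -70%; inconclusive means maximum activity change between -70% and -50%; inactive means maximum activity change above -50%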; further: on the % scale 0 is the no-effect control and ±100 the full control effect
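U2OS cells were transduced with wild-type KCNH2 virus (2.03 x 10^8 / mL) for 4 h at room temperature, then cultured overnight at 37 C. Thallium flux was read with FluxOr dye. Rate constants were normalized to DMSO controls.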
KCNH2 3.1 inh = qHTS for Inhibitors of KCHN2 3.1: Mutant qHTS; Potassium voltage-gated channel subfamily H member 2, brain isoform KCNH2 3.1 (human); U2OS KCNH2 3.1, thallium flux FluxOr; active compounds read low; activity change, % (tested at about 1.8 µM); hit rate 0.95% among 340,000;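 active means maximum activity change below -70%; inconclusive means maximum activity change from -70% to -50%; inactive means maximum activity change above -50%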;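 further: thallium influx rate constant from kinetic fluorescence after stimulation buffer; on the % scale 0 is the no-effect control and ±100 the full control effect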
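Thallium flux via FluxOr fluorescence (Red40 quencher, 45 min loading) in U2OS cells virally expressing the KCNH2 3.1 isoform (1.77 x 10^8 /mL virus, overnight at 37 C). Rate constants from 2-min kinetic reads post-stimulation, normalised to positive and negative controls.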
ClpP inh valid = qHTS Assay for Activators of ClpP: Hit Validation of Inhibitors; purified B. subtilis ClpP, FRET-FV substrate cleavage, 20 min; Potency, µM (top dose mostly 57.5 µM), for the others: at the top dose activity change, negative = inhibition, most hits filed as inhibitors; hit rate 40% among 470; AID 743245, 2014; shares compounds with ClpP mod; further: potency means the concentration at half of the fitted maximal effect; on the % scale 0 is the no-effect control and ±100 the full control effect; nearly all actives have a fitted effect of over 70% in size
An asterisk follows results filed as active; ? = inconclusive; . = no result shown; [ ] = dose if it differs, or a comment. Unless noted, the call rests on the fitted dose curve; in most records, active means well fitted curve in the direction sought with a large enough effect; inconclusive means small, poorly fitted or top-dose-only effect, or another doubt; inactive means no such curve, though single readings can be large; an effect the other way counts as inactive or inconclusive.

SMILES | Chronic BCR inh | ClpP mod | LDHA block | ALOX12 inh | hERG WT inh | KCNH2 3.1 inh | ClpP inh valid
CC(C)NC(=O)[C@H]1CN2CC[C@H]1C[C@@H]2Cn1cc(CO)nn1 | . | . | . | 9.5%[176 µM] | . | . | .
CCCCCn1c(N)c(C(=O)NCCN2CCOCC2)c2nc3ccccc3nc21 | ? | 8.91µM* | 4.4 | 51.6% | 12.3 | -4.9 | 24.3µM*
CSc1cccc(NC(=O)NC[C@H]2C[C@@H]3CCN2C[C@@H]3CN2CCN(c3ccccc3)CC2)c1 | . | . | . | 73.8% | . | . | .
Nc1c(C(=O)NCc2ccco2)c2nc3ccccc3nc2n1Cc1ccccc1 | ? | 3.8% | 0.0 | ? | -7.3 | 6.5 | .
CNCc1cn(C[C@H]2C[C@@H]3CCN2C[C@@H]3C(=O)NC2CCCCC2)nn1 | . | . | . | -3.0%[176 µM] | . | . | .
CCCCn1c(N)c(C(=O)OCC2CCCO2)c2nc3ccccc3nc21 (stereo not given) | ? | ? | 5.8 | 13.0% | 5.1 | -8.4 | .
Nc1c(C(=O)NCc2ccco2)c2nc3ccccc3nc2n1CCN1CCOCC1 | ? | 10µM* | 2.8 | -15.1% | -8.7 | 21.5 | 21.7µM*
Nc1c(C(=O)OC2CCCCC2)c2nc3ccccc3nc2n1CC1CCCO1 (stereo not given) | 3.0% | 44.8% | -9.1 | -4.1% | 4.0 | 26.2 | ?
Cc1ccc2c(c1)cc(C(=O)Nc1ccccc1C)n2C | . | 34.2% | ? | -21.8% | . | . | ?
CC1CCC(=O)O1 (stereo not given) | . | . | . | 3.2%[176 µM] | . | . | .
